Experimental data from PubChem BioAssay AID1159580 (chemical genetic matrix, 2015).
Out of some 5,500 compounds screened, about 2,000 (36%) were called active. Roughly 18% stayed inconclusive and do not appear here. Rule as the data show it: active = normalized growth mostly below about 0.91 (no sharp cut-off); inconclusive = no clear call, values can overlap the other calls; inactive = mostly above about 0.92. Some of the results follow.

Experiment: chemical genetic growth profiling, strain panel (AID 1159580);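 also: tested at 20 µM; growth read once vehicle control cultures reached saturation at 30 °C; 1 = growth at the plate median or of vehicle wells; lower values mean less growth of the strain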
Conditions: S. cerevisiae deletion strains, growth OD

Measured: normalized growth

CCCC[C@@]1(C2CCCC2)Cc2cc(OCC(=O)O)c(Cl)c(Cl)c2C1=O
inactive: locus YAL013W, strain DEP1, active compounds read low 1.02 | locus YAL040C, strain CLN3, active compounds read low 1 | locus YCL061C, strain MRC1 (second series), active compounds read low 1 | locus YDR363W, strain ESC2, active compounds read low 0.989 | locus YER002W, strain NOP16, active compounds read low 1.05 | locus YGR078C, strain PAC10, active compounds read low 1.02 | locus YGR229C, strain SMI1, active compounds read low 1.03 | locus YMR263W, strain SAP30, active compounds read low 1 | locus YNL153C, strain GIM3, active compounds read low 1.01 | locus YNL175C, strain NOP13, active compounds read low 0.986 | locus YNL197C, strain WHI3, active compounds read low 0.959 | locus YNL224C, strain SQS1, active compounds read low 0.989 | locus YOR083W, strain WHI5 (second series), active compounds read low 1 | locus YPL241C, strain CIN2, active compounds read low 1
